# HT1080 IDH1KD tx: toxicity to HT-1080 IDH1 knockdown cells (counter line); Potency, µM (top dose mostly 46.1 µM), for inactives: top-dose activity, negative = toxicity, most hits filed as cytotoxic; 360,000 tested, 2% active; HT-1080 IDH1 knockdown viability, ATP luminescence, 48 h;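 also: 0% = DMSO wells and -100% = cell-free medium wells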
#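 % activity derives from luminescence (CellTiter-Glo), normalised to DMSO and no-cell wells. HT-1080-IDH1KD cells, 750/well, had 48 h compound exposure at 37 °C.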
# KB-3-1 cytotox: KB-3-1 parental cell cytotoxicity | 400,000 tested, 1.4% active | AID 1347075 | KB-3-1 viability, CellTiter-Glo ATP luminescence, 72 h | Potency, µM (doses to about 46.1 µM), hits mostly cytotoxic; also: % is scaled to controls: 0 for no effect and ±100 for the full control effect; nearly all actives have a fitted effect of over 60% in size
#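 Cytotoxicity measured as CellTiter-Glo luminescence after 72 h at 37 C. Compound titrations were pinned onto drug-naive KB-3-1 parental adenocarcinoma cells grown in DMEM with 10% FBS, and normalized data fitted to concentration-response curves.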
# SW480 rerep: DNA re-replication induction in SW480 cells. Potency, µM (top dose mostly 46.1 µM), inactives show at the top dose re-replication activation, usual class: activators. SW480 DNA re-replication, Hoechst DNA content imaging, 48 h. 340,000 tested, 1.8% active; also: % of control where 0% means no effect; nearly all actives have a fitted effect of over 55% in size
#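 Image-based read-out: total Hoechst fluorescence of nuclei (405 nm excitation, 500-530 nm emission), with hits raising the fraction of high-intensity nuclei. SW480 colon cells incubated 48 hr with compounds at 37 C.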
# HT1080NT lethal: kills 2HG-producing HT-1080-NT fibrosarcoma cells; HT-1080-NT fibrosarcoma viability, CellTiter-Glo ATP luminescence, 48 h; Potency, µM (highest dose often 46.1 µM), for the others: top-dose activity, negative = less viability, hits mostly cytotoxic; 360,000 tested, 1.6% active; AID 686970;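 also: NT is the 2HG producing partner of a matched IDH1 knockdown line; 0% = DMSO-treated cells and -100% = media-only wells without cells; nearly all actives have a fitted effect of over 55% in size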
#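 Viability by CellTiter-Glo luminescence after 48 h compound exposure at 37C of HT-1080-NT cells (750/well, RPMI, 5% FBS). % activity scaled between DMSO wells and medium-only wells, then curve-fitted and categorized by curve class.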
# MCF10A rereplic: inducers of DNA re-replication in MCF 10A breast cells. MCF 10A DNA re-replication, Hoechst nuclear intensity, 48 h. Potency, µM (top dose mostly 46.1 µM), for inactives: top-dose activity, positive = re-replication, most hits filed as activators. 350,000 tested, 2.9% active. AID 624296; also: % of control where 0% means no effect; nearly all actives have a fitted effect of over 50% in size
# KB-V1 cytotox: KB-V1 MDR subline cytotoxicity; KB-V1 MDR cells viability, CellTiter-Glo, 72 h; Potency, µM (titrated, usually from 46.1 µM), actives largely listed as cytotoxic; 400,000 tested, 3.4% active; AID 1347076; also: % is scaled to controls: 0 for no effect and ±100 for the full control effect; nearly all actives have a fitted effect of over 60% in size
#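 Cells of the MDR subline KB-V1 are plated, dosed with compound at multiple concentrations, and incubated 72 h at 37 degrees C; CellTiter-Glo is then added and luminescence read after 10 min.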
# * marks the source's active call; other numbers are inactive results; i = inactive; ? = inconclusive; . = no result given; [ ] = dose if it differs, or a comment. Most compounds without a hit are left out; they make up all but 7.9% or so of the library. Calls follow the shape of the dose curve; as a rule, active = well fitted curve in the direction sought with a large enough effect; inconclusive = small, poorly fitted or top-dose-only effect, or another doubt; inactive = no such curve, though single readings can be large; an effect the other way counts as inactive or inconclusive. Potency is read from the fitted curve at half-maximal effect.
SMILES,HT1080 IDH1KD tx,KB-3-1 cytotox,SW480 rerep,HT1080NT lethal,MCF10A rereplic,KB-V1 cytotox
CCc1cc(C(=O)N(CC)CC(=O)Nc2ccc(OC)cc2)sc1C,1.6%,i,8.8%,-1.2%,?,18.4µM*
CC(=O)N(CCC(Cc1ccccc1)c1ccc2c(c1)OCO2)Cc1ccccc1F (configuration not stated),-0.1%,i,-0.5%,-3.0%,?,i
COc1cc(F)ccc1-c1csc(C(NC(C)=O)c2ccccc2)n1 (configuration not stated),2.8%,i,.,0.7%,.,i
O=C1CCCC2=C1C(c1ccsc1)CC(=O)N2c1nnc(SCc2ccccc2)s1 (configuration not stated),-4.6%,i,-2.5%,-5.3%,-2.0%,i
Cc1cc(C(=O)CSc2n[nH]c(N)n2)c(C)n1-c1ccccc1,?,i,8.0%,-24.2%,?,i
Oc1ccc(C[C@H]2CNC(=S)N2C[C@H]2CCCN2C[C@H](Cc2ccccc2)N2C[C@H](Cc3ccc(O)cc3)N(CC3CCCCCC3)C2=S)cc1,18.4µM*,?,.,29.1µM*,.,i
O=C(NCc1ccco1)c1cc2sccc2n1Cc1ccccc1,?,i,14.8%,?,-4.2%,16.4µM*
Cc1sc2ccccc2[n+]1Cc1ccccc1,.,i,.,.,.,i
N#Cc1c(N)[nH]c2ccc(Sc3ccccc3)cc12,7.31µM*,2.31µM*,4.11µM*,3.26µM*,0.92µM*,3.26µM*
CC(C)(C)OC(=O)N1CCC(c2c(C(=O)NCc3ccc4c(c3)OCO4)cnn2-c2ccccc2Cl)CC1,.,i,.,.,.,i
COc1cccc(S(=O)(=O)Nc2ccc(C(=O)Nc3ccncc3)cc2)c1,9.0%,?,1.1%,6.3%,?,20.6µM*
NC(c1ccccc1)c1csc(NC(=O)Nc2cccc(Cl)c2)n1 (configuration not stated),16.4µM*,i,.,20.6µM*,.,i
CC(C)N1CC(C(=O)Nc2ccccc2)CC1=O (configuration not stated),-0.6%,i,-10.6%,-4.3%,-8.9%,?
O=C(NCCCN1CCCCC1)c1ccc2c(c1)sc1nc(-c3ccc(F)cc3)cn12,.,i,.,.,.,16.4µM*
O=C(CCS(=O)(=O)c1cccs1)Nc1ccc(C(=O)Nc2ccccc2F)cc1,.,i,.,.,.,i
COC(=O)c1ccc(COc2ccccc2/C=N/O)o1,24.6%,i,1.84µM*,25.8%,-23.9%,i
Brc1ccccc1-c1nnc2sc(-c3ccc4c(c3)OCCO4)nn12,.,i,?,.,6.51µM*,?
O=C1CCCC2=C1C(c1ccsc1)CC(=O)N2c1ccccc1 (configuration not stated),9.0%,i,10.9%,-13.8%,14.2%,13µM*
COc1ccc(CCNC(=O)c2ccc3c(c2)CCN3S(=O)(=O)c2ccccc2)cc1,.,i,.,.,.,i
CC1CC(C)CN(c2ccc(-n3cnnn3)cc2[N+](=O)[O-])C1 (configuration not stated),-9.0%,5.17µM*,1.7%,-5.5%,-2.4%,?
Cc1cccc(N2C(=O)CCSC23C(=O)N(Cc2ccc(F)cc2)c2ccccc23)c1 (configuration not stated),.,i,.,.,.,i
COc1ccccc1C(CC(=O)Nc1ccc(C)c(C)c1)c1ccc(OC(C)C)cc1 (configuration not stated),?,i,?,?,-14.7%,i
O=C(CSc1nnc2sc3ccccc3n12)N1CCN(c2ccccc2)CC1,-15.3%,i,-3.1%,9.4%,0.7%,8.2µM*
O=C(N/N=C\c1cc(Cl)ccc1O)c1ccc(S(=O)(=O)N2CCCCC2)cc1,2.31µM*,?,7.31µM*,7.31µM*,14.6µM*,?
COc1ccc(Nc2ccnc(Nc3ccc(OC)cc3)n2)cc1,20.6µM*,?,?,23.1µM*,23.1µM*,16.4µM*
SMILES,HT1080 IDH1KD tx,KB-3-1 cytotox,SW480 rerep,HT1080NT lethal,MCF10A rereplic,KB-V1 cytotox
CC(C)c1nc(SCC(=O)Nc2nc3c(s2)CCCC3)c2ccccc2n1,11.2µM*,i,?,?,?,14.6µM*
CCOC(=O)C1CCN(C(c2cccnc2)c2c(NC(=O)c3ccco3)sc(C)c2C)CC1 (configuration not stated),?,3.26µM*,?,-18.8%,?,2.91µM*
Cc1ccc(NC(=O)C2CC(=O)N(C(C)c3ccccc3)C2)cc1 (configuration not stated),1.4%,i,0.3%,3.4%,2.3%,18.4µM*
Cc1ccc(S(=O)(=O)N(CC(=O)N/N=C/c2cccc(Cl)c2)c2cccc3cccnc23)cc1,15.6%,?,16.4µM*,16.6%,?,?
FC(F)(F)c1cccc(N2CCN(c3nnnn3-c3ccccc3)CC2)c1,-4.2%,i,10.6%,2.3%,12.6%,?
COc1ccc(OC)c(NC(=O)CSc2c3c(nc4ccccc24)CCCC3)c1,.,i,.,.,.,i
COc1ccc(N2C(=O)CSC23C(=O)N(Cc2cccc(C(F)(F)F)c2)c2ccccc23)cc1 (configuration not stated),.,i,.,.,.,?
O=C1NC(=O)C(c2cn(-c3ccccc3)nc2-c2ccc(F)cc2)N1 (configuration not stated),-8.3%,i,?,-12.5%,18.4µM*,i
COc1ccc(Cn2c(SCC#N)nc3ccc(N4CCOCC4)cc3c2=O)cc1,-16.2%,i,1.5%,-19.6%,20.6µM*,i
C=C(C)Cc1c(C)c(C#N)c2nc3ccccc3n2c1N1CCCCC1,-0.2%,i,-6.1%,5.5%,?,3.66µM*
Oc1c(N=Nc2ccccn2)ccc2ccccc12,2.31µM*,1.16µM*,?,?,13µM*,?
CCn1c(=O)cc(SCC(=O)NCc2ccco2)c2ccccc21,5.01µM*,25.9µM*,20.6µM*,7.94µM*,3.66µM*,?
COCOCCn1cc(CN2CCS(=O)(=O)N(Cc3ccc(-c4cccc(CO)c4)cc3)C(CC(C)C)C2=O)nn1 (configuration not stated),8.9%,i,.,6.3%,.,i
C=CCNC(=S)N/N=C/c1ccc(C)cc1C,16.4µM*,?,-0.5%,23.1µM*,?,?
COc1ccc(OC)c(C2=NOC(C(=O)NCCN3CCOCC3)C2)c1 (configuration not stated),-0.7%,i,-2.2%,-0.3%[9.24 µM],-0.9%,?
